Shown are actives, neighbours in structure and some others; about 7% of the full set was active somewhere.
ATXN2 expr inh: Primary qHTS for Inhibitors of ATXN expression; HEK-293 ATXN2-luciferase reporter, luminescence, 24 h; Potency, µM (top dose mostly 57 µM), most hits filed as inhibitors; 0.72% of 360,000 active; AID 1745845, 2022; note: nearly all actives have a fitted effect of over 55% in size
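ATXN2-luciferase reporter cells (luciferase flanked by upstream and downstream ATXN2 gene portions) were treated 24 h at 37 °C with compounds at up to 57 uM. SteadyGlo luminescence gave expression; GF-AFC fluorescence gave viability.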
DRD3 antagonist: qHTS of D3 Dopamine Receptor Antagonist: qHTS | 2.5% of 360,000 active | max response, negative = inhibition, % | AID 652054, 2013 | D(3) dopamine receptor (Homo sapiens), P35462 | D3R cells, DiscoveRx beta-arrestin luminescence, antagonist mode; hits give low values; in the data active = max response below about -50%; inconclusive = no clear call, values can overlap the other calls
Target sequence (P35462 whole entry, looked up): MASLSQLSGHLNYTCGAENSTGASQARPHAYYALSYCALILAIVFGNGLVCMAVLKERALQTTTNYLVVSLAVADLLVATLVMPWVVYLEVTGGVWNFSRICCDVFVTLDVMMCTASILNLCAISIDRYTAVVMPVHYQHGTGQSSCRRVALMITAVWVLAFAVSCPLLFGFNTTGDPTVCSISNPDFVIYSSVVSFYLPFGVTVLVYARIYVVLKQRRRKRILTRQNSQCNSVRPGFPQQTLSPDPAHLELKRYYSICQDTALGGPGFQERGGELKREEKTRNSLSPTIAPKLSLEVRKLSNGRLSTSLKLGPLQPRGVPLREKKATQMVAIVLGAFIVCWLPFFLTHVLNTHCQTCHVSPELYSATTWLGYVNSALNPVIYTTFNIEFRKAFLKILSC
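Cells expressing the human receptor were seeded at 1500 cells/well, incubated overnight at 37 degrees C in 5% CO2, then exposed to library compounds with dopamine controls for 90 minutes at 37 degrees C before luminescent detection.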
S2 tox: Viability Counterscreen for Primary qHTS for Inhibitors of ATXN expression; S2 cells (HEK-293 line with an ATXN2-luciferase reporter) viability, CellTiter-Fluor protease fluorescence, 24 h; Potency, µM (series often up to 56.7 µM), usual class: cytotoxic; 0.49% of 400,000 active; AID 651635, 2014; note: nearly all actives have a fitted effect of over 40% in size
a7 integrin act: qHTS for Activators of Integrin-Mediated Alleviation for Muscular Dystrophy; 0.064% of 350,000 active; alpha7betagal myoblasts, beta-gal FDG fluorescence, 48 h; Potency, µM (titrated, usually from 38.3 µM), actives largely listed as activators; AID 624291, 2012; note: nearly all actives have a fitted effect of over 60% in size
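alpha7betagal+/- myoblasts (passage 13, 250/well) treated 48 h at 37C with compounds at 1:260 dilution of DMSO stock. Lysed, then beta-galactosidase activity read as FDG fluorescence (ex 480/em 540) after 30 min, with pre-read for autofluorescence.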
IL-1B inflam inh: qHTS for Inhibitors of Inflammasome Signaling: IL-1-beta AlphaLISA Primary Screen. activity change, % at 57.5 µM. 4.7% of 360,000 active. THP-1 LPS/ATP IL-1B secretion, AlphaLISA, 16 h; hits give low values; in the data active = activity change below about -50%; inconclusive = mostly about -30% to -49%
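THP-1 cells pretreated 1 hr with compounds (up to 57.5 uM final), then stimulated with LPS (250 ng/mL final) plus ATP (1.25 mM final); secreted IL-1B measured by AlphaLISA after 16 hr, decreased signal indicating inhibition.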
DRD3 agonist: qHTS of D3 Dopamine Receptor Agonist: qHTS. 0.58% of 410,000 active. AID 652048, 2013. max activation, %. D3R DiscoveRx beta-arrestin cells, luminescence, 90 min; in the data active = max activation above about 30%
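Agonist mode: compounds and dopamine controls were applied to plated cells for 90 min at 37 degrees C after an overnight attachment at 1500 cells/well. Luminescent read-out followed 30 - 60 minutes at room temperature with DiscoveRx detection reagent.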
Each line names hits and unclear results; the compound was inactive in the other large screens; ! = not confirmed by another sample. Unless noted, calls come from the whole dose curve; as a rule, active = well fitted curve in the direction sought with a large enough effect; inconclusive = small, poorly fitted or top-dose-only effect, or another doubt; inactive = no such curve, though single readings can be large; an effect the other way counts as inactive or inconclusive.

CCCc1cnc2c(c1SCC(=O)Nc1ccc(C)c(Cl)c1)c(=O)n(C)c(=O)n2C	none (no result: DRD3 antagonist, a7 integrin act, IL-1B inflam inh)
O=C(/C=C/c1ccc(S(=O)(=O)N2CCOCC2)cc1)Nc1cc(F)ccc1F	IL-1B inflam inh -54.5
O=C(CSc1nc2[nH]ncc2c(=O)[nH]1)NCc1ccccc1	DRD3 antagonist -59.5
COc1cccc(C(=O)Nc2ccccc2-c2nnc(-c3cc(OC)ccc3Br)o2)c1	none (no result: DRD3 antagonist, a7 integrin act, IL-1B inflam inh)
c1ccc(-c2nc3ccccn3c2NC2CCCC2)nc1	ATXN2 expr inh inconclusive, S2 tox inconclusive
O=C(NC1CCNCC1)c1[nH]ncc1NC(=O)c1c(Cl)cccc1Cl	ATXN2 expr inh 0.39µM (no result: DRD3 antagonist, S2 tox, a7 integrin act, IL-1B inflam inh, DRD3 agonist)
Oc1ccc(N=Nc2ccc3ccccc3c2)cc1	IL-1B inflam inh inconclusive
O=C(Cc1c(F)cccc1Cl)Nc1nc2ccccc2s1	S2 tox inconclusive, IL-1B inflam inh -57.5
Cc1ccc(-n2c(SCc3ccccc3F)nc3[nH]ncc3c2=O)cc1C	ATXN2 expr inh inconclusive, S2 tox inconclusive (no result: DRD3 antagonist, a7 integrin act, IL-1B inflam inh)
CCOC(=O)c1ccc(N2C(=O)c3n[nH]c(-c4ccco4)c3C2c2ccc([N+](=O)[O-])cc2)cc1 (stereo not drawn)	ATXN2 expr inh inconclusive, S2 tox inconclusive, IL-1B inflam inh inconclusive
Cc1cc(C)n(-c2ccc(C(=O)NCc3ccc(F)cc3)cc2)n1	none
CC1Cc2ccccc2N1C(=O)CSc1ncc(-c2ccc(F)cc2)n1C (stereo not drawn)	a7 integrin act inconclusive, IL-1B inflam inh -77
Cc1cnc(-c2nc3ccccc3n2C(C)C(=O)Nc2c(C)cccc2C)cn1 (stereo not drawn)	none (no result: ATXN2 expr inh, S2 tox, a7 integrin act)
CCCCCCSc1cccc(-c2nc3ccc(Cl)cn3c2NCCCC)c1	DRD3 agonist 33.4!
O=C(NCCCN1CCCCC1)c1ccc2c(c1)sc1nc(-c3ccc(F)cc3)cn12	ATXN2 expr inh inconclusive (no result: DRD3 antagonist, a7 integrin act, IL-1B inflam inh)
CCN1CCN(c2ccc(S(=O)(=O)N3CCOCC3)cc2NC(=O)/C=C/c2ccc([N+](=O)[O-])cc2)CC1	IL-1B inflam inh -106.0
Cc1ccc(NC(=O)c2ccc([N+](=O)[O-])o2)c(C)c1	IL-1B inflam inh -68.4
N#Cc1c(-c2ccccc2)cc(-c2cccs2)nc1SCC(=O)O	DRD3 antagonist -55
CCO[C@H]1OC(C(=O)N2CCN(Cc3ccccc3)CC2)=C[C@@H](c2ccc(C(F)(F)F)cc2)[C@@H]1CCCO	ATXN2 expr inh inconclusive, S2 tox inconclusive, IL-1B inflam inh -59.6
CCc1ccc(NC(=O)Cn2c(=O)n(CCCC(=O)NCc3ccccc3Cl)c(=O)c3ccccc32)cc1	none (no result: DRD3 antagonist, a7 integrin act, IL-1B inflam inh)
c1ccc(Nc2nnc(-c3cccnc3)s2)cc1	none
CCc1ccc(CNC(=O)c2ccc(OC)c(OC3CCN(C(C)C)CC3)c2)nc1	S2 tox inconclusive
Cc1cc(C)cc(NS(=O)(=O)c2ccc3c(c2)c(=O)n(C)c(=O)n3C)c1	ATXN2 expr inh inconclusive, IL-1B inflam inh -67.5
O=C(CCN1C(=O)c2ccccc2C1=O)NCc1ccccc1	none (no result: ATXN2 expr inh)
COc1cc(/C=C/C(O)=C/C(=O)/C=C/c2ccc(O)cc2)ccc1O	ATXN2 expr inh inconclusive, IL-1B inflam inh -97.1
Cc1ccc(Sc2ccc(NC(=O)CCl)cc2)c(C)c1	ATXN2 expr inh 32µM, IL-1B inflam inh -67 (no result: S2 tox)
CCN(CC(=O)Nc1cccc(OC)c1)CC(=O)Nc1ccc(Br)c(C)c1	ATXN2 expr inh inconclusive, IL-1B inflam inh -68
O=C(O)c1ccccc1C1c2ccccc2Oc2ccccc21	DRD3 antagonist -72
CC(C)(C)NC(=O)C(OC(=O)c1ccco1)c1ccccc1F (stereo not drawn)	none (no result: ATXN2 expr inh)
O=C(CCl)Nc1ccc(Oc2cnc3ccccc3n2)cc1	ATXN2 expr inh inconclusive, IL-1B inflam inh -104.2 (no result: S2 tox)
O=C(Nc1ccc(N2CCCCC2)c(Cl)c1)c1ccc(N2CCOCC2)c([N+](=O)[O-])c1	ATXN2 expr inh inconclusive, S2 tox inconclusive
O=C(c1cccc(N2CCCC2=O)c1)N1CCC(Oc2cccc(CN3CCN(c4ccccn4)CC3)c2)CC1	S2 tox 14µM (no result: ATXN2 expr inh, DRD3 antagonist, a7 integrin act, IL-1B inflam inh, DRD3 agonist)

From PubChem BioAssay
